Records with an inconclusive call do not appear. A call without a number means that no potency is given here. Calls of active or inactive are those of the source. Calls follow the shape of the dose curve; as a rule, active = well fitted curve in the direction sought with a large enough effect; inconclusive = small, poorly fitted or top-dose-only effect, or another doubt; inactive = no such curve, though single readings can be large or run the other way.

This assay is described as follows: Cell viability assay for measurement of the protective activity of small molecules against cell death caused by Zika virus infection in human astrocytes. The conditions noted are these: human astrocytes ZIKV-induced death, ATP luminescence, 72 h; series mostly up to 46.1 µM. The source says:
National Center for Advancing Translational Sciences [NCATS] Johns Hopkins University School of Medicine Florida State University Assay Overview: Zika virus infection causes cell death in certain cell types including human neural progenitor cells (hNPCs), astrocytes, and astrocytoma cell line (SNB-19). This cell viability assay measures the ATP content (level) in human astrocytes using a luminescence readout that is proportional to viable cell numbers. Decrease in the luminescence signal after Zika virus infection indicates the cell death caused by Zika virus. Small molecule inhibitors […] the decreased luminescence signal after Zika virus infection, indicating the protective effect of that small molecule on the cell death caused by Zika virus infection. This observed protective effect of small molecules against Zika virus induced cell death may result from inhibition of virus replication or cellular response to the virus infection.
Assay Protocol Summary: The medium for astrocytes contains AM basal medium (ScienCell, Cat.# 1801), AGS (ScienCell, Cat.# 1801), 10% FBS, and 1% Pen/Strep. The ATP content assay kit (PerkinElmer, Cat.# 6016731) was used to determine cell viability. The reagent was reconstituted and prepared as described by the manufacturer. Cells were seeded in 384- or 1536-well assay plates and cultured at 37 C with 5% CO2 for 16 to 20 hours. The typical cell seeding density in the 1536-well plate assay is 350 cells/well in 3 ul medium for astrocytes in the tissue cultured treated/PDL coated plates. Compounds were added to cells and incubated for one hour before addition of ZIKV solution to cells (2 FFU/cell). After incubation at 37 C with 5% CO2 for 72 hours, the reagent mixture of the ATP content assay kit was added to each well, followed by incubation at room temperature for 10 minutes. The luminescence intensity of the assay plates was measured using a ViewLux plate reader (PerkinElmer). […] The percentage inhibitions of the decreased cell viability by small molecule inhibitors were then calculated.
With `CC(=Cc1ccccc1)C=C1SC(=S)N(CC(=O)O)C1=O`, the Potency result was “inactive”. Consider `O=C(Nc1ncc([N+](=O)[O-])s1)c1cccs1`, for which the Potency result is “inactive”. Next, `O=C(O)c1ccccc1NCCc1ccccc1`: “inactive”. With `CC1(C)Cc2c(sc(NC(=S)NC(=O)c3ccccc3)c2C(=O)O)CO1`, the Potency result is “inactive”.

With `CCCSc1ccc2nc(NC(=O)OC)[nH]c2c1`, the Potency entry was “inactive”. As for `C/C(=N\O)c1ccc(OCC(=O)N2CCCCC2)cc1`, the entry is “inactive”; as for `CN1CC(=O)N/C1=N/C(=O)Nc1cccc(Cl)c1`, “inactive”; as for `Nc1ccc(O)c(C(=O)O)c1`, “inactive”.

Turning to `Nc1ccc(N=Nc2ccccc2)c(N)n1`, the Potency entry is “inactive”.

Consider `COc1ccc(NC(=O)/C=C/c2ccc(Cl)cc2)cc1`, for which the Potency entry was “inactive”.

Regarding `COc1ccc2nc(NC(=O)Nc3ccccc3)sc2c1`, the Potency result was “inactive”. Consider `COc1cccc(-c2cc(=O)c3ccccc3o2)c1N`, for which the Potency result was “inactive”. Next, `CN(C)c1ccc(C(=C2C=CC(=[N+](C)C)C=C2)c2ccccc2)cc1`: “inactive”; `O=C(Nc1ccc(C(=O)O)c(O)c1)c1ccccc1`: “inactive”. As for `O=S(=O)(O)c1ccc2nc(-c3ccccc3)[nH]c2c1`, the entry is “inactive”; as for `CS(=O)(=O)c1ccc(-c2cn3ccccc3n2)cc1`, “inactive”; as for `Nc1nc2ccc([N+](=O)[O-])cc2s1`, “inactive”. As for `Cc1cccc(/C=C/c2ccccc2)n1`, the Potency entry is “inactive”. On to `CC(C(=O)O)c1ccc(-c2ccccc2)c(F)c1` (stereo not given), for which the Potency result is “inactive”. Take `CN1CC[C@@]2(C)c3cc(OC(=O)Nc4ccccc4)ccc3N(C)[C@@H]12`: the Potency entry was “inactive”. As for `NC(=O)c1cccc2[nH]c(-c3ccc([C@H]4CCCN4)cc3F)nc12`, the entry is “inactive”; as for `Cc1ccc(O)c(-n2nc3ccccc3n2)c1`, “inactive”; as for `O=S(=O)(O)CCSSCCS(=O)(=O)O`, “inactive”. Regarding `Cc1c(N)c(=O)n(-c2ccccc2)n1C`, the Potency result is “inactive”. Next, `Oc1ccc([C@H]2CNCc3c2ccc(O)c3O)cc1O`: “inactive”; `Nc1c(S(=O)(=O)O)cc(Nc2ccc(Nc3nc(Cl)nc(Nc4ccc(S(=O)(=O)O)cc4)n3)c(S(=O)(=O)O)c2)c2c1C(=O)c1ccccc1C2=O`: “inactive”. Next, `O=C(Nc1cc2cc[nH]c2cn1)c1ccccc1`: “inactive”. Next, `CN(C)c1ccc(N=NS(=O)(=O)O)cc1`: “inactive”. In the case of `CCN1CCC(n2cc(CNc3cc(Cl)c4ncc(C#N)c(Nc5ccc(F)c(Cl)c5)c4c3)nn2)CC1`, the Potency result is “inactive”. Next, `c1ccc(CCNc2nc(-c3ccccc3)cs2)cc1`: “inactive”; `O=c1cc(-c2ccccc2)oc2cc(O)c(O)c(O)c12`: “inactive”; `CC(O)=C(C#N)C(=O)Nc1ccc(C(F)(F)F)cc1`: “inactive”. Next, `CC(=O)OC(C)OC(=O)C(C)c1ccc(-c2ccccc2)c(F)c1` (stereo not given): “inactive”. Next, `COc1cccc2c1C(=O)c1c(O)c3c(c(O)c1C2=O)C[C@@](O)(C(=O)CO)CC3OC1CC(N2CCOC(OC)C2)C(O)C(C)O1` (stereo not given in full): 436 nM (active).

With `CNC(=O)c1ccccc1Sc1ccc2c(/C=C/c3ccccn3)n[nH]c2c1`, the Potency result is “inactive”. As for `Cc1csc(NC(=O)c2sc3nc4c(c(C(F)(F)F)c3c2N)CCC4)n1`, the entry is “inactive”.

`O=C(Nc1ccc(Br)cc1)c1cc(Br)cc(Br)c1O`: the Potency result is “inactive”. Regarding `CCCS(=O)c1ccc2nc(NC(=O)OC)[nH]c2c1` (stereo not given), the Potency entry is “inactive”.

Take `Cc1[nH]c(C=C2C(=O)Nc3ccccc32)c(C)c1CCC(=O)O`: the Potency entry is “inactive”. As for `O=C1c2ccccc2-[n+]2ccc3c([nH]c4ccccc43)c21`, the entry is “inactive”.

Source of the values: PubChem BioAssay AID1224856 (National Center for Advancing Translational Sciences (NCATS), 2016).
